Structures are written as SMILES. The list shows a part of the results. Activity calls are given as the source filed them.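 Rule for the calls: active = mean activity change at or below -40%, meaning activation of 40% or more, at 20 µM; inactive = the rest.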

This experiment deals with Apoptotic protease-activating factor 1 (Homo sapiens) (UniProt O14727). Briefly: Apaf-1 activators, single-dose retest, confirmation, biochemical, fluorescence, DEVD-Rh110, 20 µM (AID 504617). The conditions noted are these: reconstituted apoptosome caspase-3 activity, at 20 µM, active compounds read low.
Apoptotic protease-activating factor 1 (Homo sapiens), sequence (O14727 whole entry, looked up): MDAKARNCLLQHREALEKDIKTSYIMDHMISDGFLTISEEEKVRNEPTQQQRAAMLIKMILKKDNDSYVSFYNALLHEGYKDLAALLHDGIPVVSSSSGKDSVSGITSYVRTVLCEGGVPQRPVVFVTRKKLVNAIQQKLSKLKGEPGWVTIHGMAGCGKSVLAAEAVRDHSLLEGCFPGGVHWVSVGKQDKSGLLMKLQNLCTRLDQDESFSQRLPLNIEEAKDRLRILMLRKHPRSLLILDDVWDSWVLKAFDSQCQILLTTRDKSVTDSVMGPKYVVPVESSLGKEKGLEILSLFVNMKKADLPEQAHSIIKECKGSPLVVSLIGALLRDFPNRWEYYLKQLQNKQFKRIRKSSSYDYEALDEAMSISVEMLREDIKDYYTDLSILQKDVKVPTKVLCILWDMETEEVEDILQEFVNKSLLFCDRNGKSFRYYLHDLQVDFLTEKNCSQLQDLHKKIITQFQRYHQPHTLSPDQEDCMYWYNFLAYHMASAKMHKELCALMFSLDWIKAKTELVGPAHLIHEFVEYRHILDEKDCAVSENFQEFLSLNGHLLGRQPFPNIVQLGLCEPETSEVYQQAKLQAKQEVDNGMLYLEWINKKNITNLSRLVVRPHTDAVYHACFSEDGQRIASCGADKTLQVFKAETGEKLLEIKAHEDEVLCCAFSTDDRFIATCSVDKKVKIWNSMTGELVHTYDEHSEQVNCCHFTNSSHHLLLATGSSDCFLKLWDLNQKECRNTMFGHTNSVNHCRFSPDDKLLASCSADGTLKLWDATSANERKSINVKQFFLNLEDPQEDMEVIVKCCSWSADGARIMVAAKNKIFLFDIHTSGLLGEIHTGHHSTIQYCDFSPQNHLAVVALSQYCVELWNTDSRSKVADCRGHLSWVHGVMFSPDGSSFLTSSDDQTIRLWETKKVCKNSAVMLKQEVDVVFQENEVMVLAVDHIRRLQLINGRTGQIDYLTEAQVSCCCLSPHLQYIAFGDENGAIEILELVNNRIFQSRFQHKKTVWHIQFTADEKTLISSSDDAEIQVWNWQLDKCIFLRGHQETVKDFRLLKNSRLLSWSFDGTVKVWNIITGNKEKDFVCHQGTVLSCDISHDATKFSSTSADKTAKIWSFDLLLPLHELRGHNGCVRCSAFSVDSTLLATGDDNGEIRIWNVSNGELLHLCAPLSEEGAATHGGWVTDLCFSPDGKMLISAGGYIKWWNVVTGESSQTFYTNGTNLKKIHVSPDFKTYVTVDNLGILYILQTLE
Consider `C=C(C)C(=O)Nc1cccc(C2=NOC3(C2)C[C@H](C(N)=O)N(C(=O)C(c2ccccc2)c2ccccc2)C3)c1` (stereo partly specified), for which the activity change, negative = activation was -78.6% (active).
Then `CCOc1ccc(N=C2NC(=O)S/C2=C\c2ccc(O)cc2)cc1`, with -7.41% (inactive); and `CC1COc2ccccc2N1C(=O)c1cccnc1Cl` (stereo unspecified), with 6.25% (inactive); and `Cc1ccc(S(=O)(=O)N2CCOCC2)cc1C(=O)NC(=S)N(Cc1ccccc1)C(C)C`, with 16.4% (inactive).
In the case of `Cc1ccc(S(=O)(=O)c2c(N)n(C)c3nc4ccccc4nc23)cc1`, the activity change, negative = activation was 18.5% (inactive).
In the case of `CC(=O)CCC(=O)c1ccc2ccccc2c1`, the activity change, negative = activation is 13.2% (inactive).
As to `COc1cc(C2C(C#N)=C(N)Oc3n[nH]c(-c4ccccn4)c32)cc(OC)c1OC` (stereo unspecified), the activity change, negative = activation was 16.8% (inactive).
Regarding `Clc1cccc(-c2nc3nc4ccccc4nc3n2Cc2ccco2)c1`, the activity change, negative = activation was 21.3% (inactive).
In the case of `Cc1ccc(Nc2nc(CSc3nnc(-c4ccncc4)n3-c3ccccc3C)cs2)cc1`, the activity change, negative = activation was 26.5% (inactive).
On to `COc1cccc(C(=O)Nc2ccc(N3CCCC3)cc2)c1`, for which the activity change, negative = activation was 7.29% (inactive).
Regarding `Cc1cc(NC(=O)c2cccc(N3C(=O)CCC3=O)c2)no1`, the activity change, negative = activation is 4.77% (inactive).
On to `O=C(CSc1ccc(-c2ccc(-n3cccn3)cc2)nn1)Nc1ccc([N+](=O)[O-])cc1`, for which the activity change, negative = activation is 8.16% (inactive).
As for `COc1ccc(C2c3ccc(O)cc3Oc3ncn(CCCO)c(=N)c32)cc1OC` (stereo unspecified), the activity change, negative = activation is 0.56% (inactive).
Then `CC(C)N1CCC(NC(=O)Nc2ccccc2)CC1`, with 9.51% (inactive).
Consider `Nc1cc(C(F)(F)F)ccc1N1CCOCC1`, for which the activity change, negative = activation was 16.7% (inactive).
`CC(=O)NC(=S)NNC(=O)c1ccc(Br)cc1`: the activity change, negative = activation is 17.7% (inactive).
Then `CCOCCc1c(O)nc(SCC(=O)NCc2ccco2)[nH]c1=O`, with 7% (inactive); and `O=C(Nc1cccc(C(F)(F)F)c1)c1cnccn1`, with 14.9% (inactive).
Take `C=CCNC(=O)c1ccc(C)c(Br)c1`: the activity change, negative = activation is 5.25% (inactive).
For the compound `COc1ccc2c(c1)CCNC2Cc1ccc(OC)c(O)c1` (stereo unspecified), the activity change, negative = activation was 12.2% (inactive).
For the compound `N#CC1(C#N)C(C(=O)C23CC4CC(CC(C4)C2)C3)C12CCOCC2` (stereo unspecified), the activity change, negative = activation is 6.87% (inactive).

(Values after PubChem BioAssay AID504617 (Sanford-Burnham Center for Chemical Genomics, 2011).)
